The results in this text go back to PubChem BioAssay (NCI).

The panel holds about 83,000 compounds, 20% with a hit somewhere; the sample as a whole holds those more often.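 Compound tested at a single concentration for 48 hours in 96-well plates; a percent growth value below 10 was scored as active.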 A number with no mark means an inactive call. Calls of active or inactive are those of the source.

The assay relates to IGROV1 ovarian. Put plainly: NCI-60 one-dose screen, 48 h (100 = growth as untreated, 0 = no growth, -100 = all killed). The following applies: 10 µM unless noted.
Consider `N#C/C(C(=O)c1ccccc1)=C1/C(=O)Nc2ccc(F)cc21`, for which the growth is 97.4%.
As for `C=C(C)[C@@H]1CC[C@]2(C(=O)NCCCN)CC[C@]3(C)[C@H](CC[C@@H]4[C@@]5(C)CC[C@H](O)C(C)(C)[C@@H]5CC[C@]43C)[C@@H]12`, the figure is -6.94% [100 µM] (active).
As to `O=C1/C(=C\c2cn(CC(O)CN3CCCCC3)c3ccccc23)c2ccccc2N1c1c(Cl)cccc1Cl` (stereo not drawn), the growth was -70.2% (active).
To `COc1ccc(OC)c([N+](=O)[O-])c1C(=O)CNC(C)=O` belongs 106%; to `CCNc1cc2c(cc1Br)-c1ccccc1C2=O`, 82%; to `CCOc1cccc2c(NC(C)CCCN(CC)CC)c(C)cnc12` (stereo not drawn), 102%.
To `COc1cc(/C=C/C(=O)/C=C/c2ccc(-n3ccnc3C)cc2)ccc1O` belongs -37.5% (active).
With `COc1cc(-c2nc(SCCC(C)C)nc(Nc3ccccc3)c2C#N)cc(OC)c1OC`, the growth is 100%.
As for `CN(C)C(=S)Sc1ccc([N+](=O)[O-])cc1[N+](=O)[O-]`, the figure is 1.54% (active); as for `CCCCCCCCCCCCNC(=S)N/N=C/c1ccccc1O`, 65.1%.
As for `CC1(C)CC[C@]2(C(=O)OC(=O)[C@]34CCC(C)(C)C[C@@H]3C3=CC[C@@H]5[C@@]6(C)CCC(=O)C(C)(C)[C@@H]6CC[C@@]5(C)[C@]3(C)CC4)CC[C@]3(C)C(=CC[C@@H]4[C@@]5(C)CCC(=O)C(C)(C)[C@@H]5CC[C@]43C)[C@H]2C1`, the figure is 84.4% [100 µM].
To `COc1cccc(-c2[nH]c(=S)ncc2C(=O)c2ccccc2)c1` belongs 77.2%; to `O=C(N=c1n(-c2ccccc2)nc2n1CCN2C1=NCCN1C(=O)c1ccc(Cl)cc1)c1ccc(Cl)cc1`, 59%.
`COc1cc2c(=O)[nH]c3cc([N+](=O)[O-])ccc3c2cc1[N+](=O)[O-]`: the growth is 41.5%.
As for `NC(=O)CC1C=CCC1` (stereo not drawn), the growth is 107%.
With `O=C(Nc1cccc2ccccc12)c1cc2ccccc2cc1O`, the growth was 7.48% (active).
Consider `Cc1ccc(N)c(O)c1`, for which the growth was 69.6%.
As for `CCOC(=O)CCC[P+](c1ccccc1)(c1ccccc1)c1ccccc1`, the figure is 65.8%; as for `CCN(CC)c1cc(N)c(Cc2c(N)cc(N(CC)CC)cc2Cl)c(Cl)c1`, 54.7%; as for `CSc1nc(N)c(N=Nc2ccc(S(=O)(=O)Nc3nnc(C)s3)cc2)c(=O)[nH]1`, 126%.
As for `CC1(C)C(=O)/C(=C\c2cccnc2)C[C@]2(C)[C@H]3CC[C@@H]4[C@H]5[C@H](C(=O)/C=C/c6cccnc6)CC[C@]5(C(=O)O)CC[C@@]4(C)[C@]3(C)CC[C@@H]12`, the growth is -34.3% [100 µM] (active).
To `N#CCCc1c[nH]c2ccccc12` belongs 103%; to `C[C@@H]1C[C@H]2C(=O)O[C@@H](C)[C@H](NC(=O)[C@H](Cc3cc(F)cc(F)c3)NC(=O)Nc3ccc(C4CC4)cc3F)C(=O)N3CCC[C@H]3C(=O)N3CCCC[C@H]3C(=O)N[C@@H](C)C(=O)N2C1`, 28.5%.
As for `C#CCNC(=O)CC[C@]1(C)[C@H]2CC[C@@H]3[C@@H]([C@@](C)(O)CCC=C(C)C)CC[C@@]3(C)[C@]2(C)CC[C@H]1C(=C)C`, the figure is -62.6% [100 µM] (active).
To `CC1(C)CC[C@]2(C(=O)O)CC[C@]3(C)C(=CC[C@@H]4[C@@]5(C)C/C(=C/c6ccco6)C(=O)C(C)(C)[C@@H]5CC[C@]43C)[C@@H]2C1` belongs -38.7% [100 µM] (active); to `C=C(C)[C@@H]1CC[C@]2(C(=O)O)CC[C@]3(C)[C@H](CC[C@@H]4[C@@]5(C)C/C(=C/c6ccco6)C(=O)C(C)(C)[C@@H]5CC[C@]43C)[C@@H]12`, -63.2% [100 µM] (active); to `C[n+]1cccc(NC(=O)c2ccc3ccc4ccc(C(=O)Nc5ccc[n+](C)c5)nc4c3n2)c1`, 32.3%.
In the case of `CCOC(=O)c1nn(C2CCCCO2)c2ccc(NC(=O)Cn3nnc4ccccc43)cc12` (stereo not drawn), the growth was 103%.
As for `Cn1cc(-c2nnc(-c3cn(C)c4ncc(Br)cc34)o2)c2ccccc21`, the figure is 65.8%; as for `O=C(Nc1ccc(Oc2ccc(F)cc2)c(Cl)c1)c1cccnn1`, 97.6%; as for `Cc1ccc2c(n1)C(=O)C(Cl)=C(Nc1ccc(N3CCN(C)CC3)cc1)C2=O`, -83.5% (active).
On to `c1cc2ccc1CNCCN1CCNCc3ccc(cc3)Oc3ccc(cc3)CNCCN(CCNCc3ccc(cc3)O2)CCNCc2ccc(cc2)Oc2ccc(cc2)CNCC1`, for which the growth was -64.3% (active).
As for `Cc1ccc(-c2cn(C/C=C3\C=CN(S(=O)(=O)c4ccccc4)CC3)nn2)cc1`, the figure is 104%.
